Eight compounds from ChEMBL document CHEMBL3988442, “University of Dundee, Small-Polar-MMV Screening Library” (2021) can be followed below.

For some of these results: Potency and affinity values are given separately.

What all share (set-up): scale not given: direction of the effect not stated beside the values
Assay [1] addresses Protein translocase subunit SecA (Escherichia coli (strain K12)) (UniProt P10408). Kind of assay: Assay to Identify E. coli SecA ATPase Inhibitors. Type of assay: functional. The note with it: 30 µM.
Assay [2] concerns the target T1, Ubiquitin-activating enzyme e1, putative (Leishmania donovani (strain BPK282A1)) (UniProt E9BSI1).
T1 sequence (whole entry): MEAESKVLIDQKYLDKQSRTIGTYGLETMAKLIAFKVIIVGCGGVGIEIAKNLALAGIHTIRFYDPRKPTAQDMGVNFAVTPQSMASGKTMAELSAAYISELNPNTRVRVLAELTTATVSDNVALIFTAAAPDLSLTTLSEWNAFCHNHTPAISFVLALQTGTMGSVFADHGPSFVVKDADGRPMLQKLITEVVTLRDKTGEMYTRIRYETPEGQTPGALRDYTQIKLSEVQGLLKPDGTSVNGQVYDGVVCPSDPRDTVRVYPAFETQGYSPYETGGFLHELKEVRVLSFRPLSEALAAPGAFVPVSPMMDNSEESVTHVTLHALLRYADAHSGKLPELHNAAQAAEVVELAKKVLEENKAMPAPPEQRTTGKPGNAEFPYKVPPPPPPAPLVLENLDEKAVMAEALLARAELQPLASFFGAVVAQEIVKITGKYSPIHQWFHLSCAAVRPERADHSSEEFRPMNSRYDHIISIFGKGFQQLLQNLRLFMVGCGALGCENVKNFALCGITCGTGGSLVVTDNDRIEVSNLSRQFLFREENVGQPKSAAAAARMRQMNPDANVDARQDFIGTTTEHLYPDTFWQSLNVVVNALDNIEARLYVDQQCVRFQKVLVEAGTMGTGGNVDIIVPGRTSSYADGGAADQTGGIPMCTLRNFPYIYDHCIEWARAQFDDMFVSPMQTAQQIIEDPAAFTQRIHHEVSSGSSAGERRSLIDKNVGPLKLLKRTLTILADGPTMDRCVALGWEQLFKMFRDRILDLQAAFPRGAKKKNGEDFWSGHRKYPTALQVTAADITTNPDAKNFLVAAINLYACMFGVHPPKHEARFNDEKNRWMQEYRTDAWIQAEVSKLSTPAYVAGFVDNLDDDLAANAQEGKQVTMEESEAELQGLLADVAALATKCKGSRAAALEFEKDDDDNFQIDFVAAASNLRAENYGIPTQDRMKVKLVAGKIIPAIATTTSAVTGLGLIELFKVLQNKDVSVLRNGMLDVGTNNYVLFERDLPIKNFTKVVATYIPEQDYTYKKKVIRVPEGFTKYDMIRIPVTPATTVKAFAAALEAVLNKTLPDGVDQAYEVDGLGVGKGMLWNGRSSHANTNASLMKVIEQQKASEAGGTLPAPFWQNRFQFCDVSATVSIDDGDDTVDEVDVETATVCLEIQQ
As to the kind of experiment: Leishmania donovani Ubiquitin Activating Enzyme (LdE1). The assay is classed as functional. Particulars: 30 µM.

For assay [3], the target named is AMP-activated protein kinase, AMPK (Homo sapiens) (UniProt P54646+O43741+P54619+Q9UGJ0+Q9Y478+Q13131+Q9UGI9). Kind of assay: AMP-dependent Kinase enzyme assay. An in vitro enzyme assay that detects ADP turnover that is directly proportional to AMPK activity. This uses naive AMPK that is activated during the assay with MK-8722. Type of assay: functional. The note with it: 30 µM.

Assay [4] has as its target Sialic acid-binding Ig-like lectin 9 (Homo sapiens) (UniProt Q9Y336). As to the kind of experiment: Hs-Siglec9 ALPHAscreen SOP 20170721. Particulars: 10 µM. On the technique in general: Bead proximity is the source of the signal in Alpha formats.
Another assay deals with Trypanosoma cruzi. As to the kind of experiment: Trypanosoma cruzi phosphomannomutase and mannose-1-phosphate guanylyltransferase assay. Type of assay: functional. Particulars: 10 µM.
Assay [5] deals with T2, Arginase-2, mitochondrial (Homo sapiens) (UniProt P78540).
T2 sequence (whole entry): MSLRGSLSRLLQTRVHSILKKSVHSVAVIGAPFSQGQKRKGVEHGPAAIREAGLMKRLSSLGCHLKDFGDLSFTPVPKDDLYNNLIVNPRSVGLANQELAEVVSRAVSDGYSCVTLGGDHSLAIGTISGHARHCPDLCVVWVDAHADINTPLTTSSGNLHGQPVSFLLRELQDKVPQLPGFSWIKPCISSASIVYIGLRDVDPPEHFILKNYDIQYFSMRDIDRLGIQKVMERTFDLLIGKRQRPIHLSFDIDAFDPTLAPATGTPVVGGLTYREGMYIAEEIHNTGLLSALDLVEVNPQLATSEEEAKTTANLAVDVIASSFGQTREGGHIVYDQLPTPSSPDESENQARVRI
As to the kind of experiment: in vitro enzyme assay to detect the production of urea directly proportional to the activity of Arginase II. Further: in the data most compounds retested in dose-response had high values. Type of assay: functional. The note with it: 33.3 µM.

The target of assay [6] is T3, Proteasome subunit beta (Trypanosoma cruzi) (UniProt O96673).
T3 sequence (whole entry): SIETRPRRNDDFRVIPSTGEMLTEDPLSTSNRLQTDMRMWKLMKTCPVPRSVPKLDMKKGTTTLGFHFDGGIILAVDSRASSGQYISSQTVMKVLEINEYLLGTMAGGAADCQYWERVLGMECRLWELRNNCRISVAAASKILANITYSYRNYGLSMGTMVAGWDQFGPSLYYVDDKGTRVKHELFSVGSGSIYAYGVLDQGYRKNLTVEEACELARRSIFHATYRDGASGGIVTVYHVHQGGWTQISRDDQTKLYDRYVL
As to the kind of experiment: Trypanosoma cruzi proteasome chymotrypsin-like activity (TcProtChymo) assay. Further: in the data most compounds retested in dose-response had high values. The note with it: 9.37 µM. The assay is classed as functional.

Another assay is filed under the species Homo sapiens. Kind of assay: To identify inhibition of the IFN signalling (Jak-Stat) pathway via expression of an eGFP reporter gene under the control of an IFN-stimulated response element (ISRE) containing MxA promoter. The note with it: 30 µM. Type of assay: functional. On the technique in general: In a reporter assay the amount or activity of a reporter protein is the signal.

Assay [7] deals with T4, Tyrosyl-tRNA synthetase, putative (Trypanosoma cruzi (strain CL Brener)) (UniProt Q4DSP6).
T4 sequence (whole entry): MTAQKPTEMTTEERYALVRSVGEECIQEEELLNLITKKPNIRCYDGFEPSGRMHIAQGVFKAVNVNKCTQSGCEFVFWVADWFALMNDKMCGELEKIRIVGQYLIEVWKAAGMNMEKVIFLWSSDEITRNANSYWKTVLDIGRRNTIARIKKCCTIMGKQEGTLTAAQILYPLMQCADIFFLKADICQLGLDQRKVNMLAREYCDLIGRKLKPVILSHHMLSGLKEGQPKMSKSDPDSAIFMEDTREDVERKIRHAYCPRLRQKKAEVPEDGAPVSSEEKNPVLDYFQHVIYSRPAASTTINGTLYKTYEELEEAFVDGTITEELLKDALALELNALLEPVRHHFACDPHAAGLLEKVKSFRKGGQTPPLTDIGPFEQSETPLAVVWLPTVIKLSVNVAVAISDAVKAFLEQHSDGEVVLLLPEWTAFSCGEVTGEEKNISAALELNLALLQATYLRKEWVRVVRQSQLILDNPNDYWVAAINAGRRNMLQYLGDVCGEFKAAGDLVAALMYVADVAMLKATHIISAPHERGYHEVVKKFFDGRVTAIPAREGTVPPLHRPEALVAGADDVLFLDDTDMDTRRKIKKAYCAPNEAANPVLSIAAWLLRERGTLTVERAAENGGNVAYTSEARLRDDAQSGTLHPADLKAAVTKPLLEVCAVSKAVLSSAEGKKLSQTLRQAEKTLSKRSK
As to the kind of experiment: Trypanosoma cruzi tyrosyl tRNA synthetase (TcYRS) _High Tyrosine SOP. Further: in the data most compounds retested in dose-response had high values. The assay is classed as functional. Particulars: 30 µM.

In assay [8] the target is T4, Tyrosyl-tRNA synthetase, putative (Trypanosoma cruzi (strain CL Brener)). Kind of assay: Trypanosoma cruzi tyrosyl tRNA synthetase (TcYRS) SOP. Type of assay: functional. Particulars: 30 µM.
The target of assay [9] is Chromo domain-containing protein 1 (Saccharomyces cerevisiae (strain ATCC 204508 / S288c) (Baker's yeast)) (UniProt P32657). As to the kind of experiment: ScCHD-1 Enzyme Inhibition Assay. Further: in the data most compounds retested in dose-response had high values. Type of assay: functional. Particulars: 30 µM.
Chromo domain-containing protein 1 (Saccharomyces cerevisiae (strain ATCC 204508 / S288c) (Baker's yeast)), sequence (P32657 whole entry, the tested form may be a part): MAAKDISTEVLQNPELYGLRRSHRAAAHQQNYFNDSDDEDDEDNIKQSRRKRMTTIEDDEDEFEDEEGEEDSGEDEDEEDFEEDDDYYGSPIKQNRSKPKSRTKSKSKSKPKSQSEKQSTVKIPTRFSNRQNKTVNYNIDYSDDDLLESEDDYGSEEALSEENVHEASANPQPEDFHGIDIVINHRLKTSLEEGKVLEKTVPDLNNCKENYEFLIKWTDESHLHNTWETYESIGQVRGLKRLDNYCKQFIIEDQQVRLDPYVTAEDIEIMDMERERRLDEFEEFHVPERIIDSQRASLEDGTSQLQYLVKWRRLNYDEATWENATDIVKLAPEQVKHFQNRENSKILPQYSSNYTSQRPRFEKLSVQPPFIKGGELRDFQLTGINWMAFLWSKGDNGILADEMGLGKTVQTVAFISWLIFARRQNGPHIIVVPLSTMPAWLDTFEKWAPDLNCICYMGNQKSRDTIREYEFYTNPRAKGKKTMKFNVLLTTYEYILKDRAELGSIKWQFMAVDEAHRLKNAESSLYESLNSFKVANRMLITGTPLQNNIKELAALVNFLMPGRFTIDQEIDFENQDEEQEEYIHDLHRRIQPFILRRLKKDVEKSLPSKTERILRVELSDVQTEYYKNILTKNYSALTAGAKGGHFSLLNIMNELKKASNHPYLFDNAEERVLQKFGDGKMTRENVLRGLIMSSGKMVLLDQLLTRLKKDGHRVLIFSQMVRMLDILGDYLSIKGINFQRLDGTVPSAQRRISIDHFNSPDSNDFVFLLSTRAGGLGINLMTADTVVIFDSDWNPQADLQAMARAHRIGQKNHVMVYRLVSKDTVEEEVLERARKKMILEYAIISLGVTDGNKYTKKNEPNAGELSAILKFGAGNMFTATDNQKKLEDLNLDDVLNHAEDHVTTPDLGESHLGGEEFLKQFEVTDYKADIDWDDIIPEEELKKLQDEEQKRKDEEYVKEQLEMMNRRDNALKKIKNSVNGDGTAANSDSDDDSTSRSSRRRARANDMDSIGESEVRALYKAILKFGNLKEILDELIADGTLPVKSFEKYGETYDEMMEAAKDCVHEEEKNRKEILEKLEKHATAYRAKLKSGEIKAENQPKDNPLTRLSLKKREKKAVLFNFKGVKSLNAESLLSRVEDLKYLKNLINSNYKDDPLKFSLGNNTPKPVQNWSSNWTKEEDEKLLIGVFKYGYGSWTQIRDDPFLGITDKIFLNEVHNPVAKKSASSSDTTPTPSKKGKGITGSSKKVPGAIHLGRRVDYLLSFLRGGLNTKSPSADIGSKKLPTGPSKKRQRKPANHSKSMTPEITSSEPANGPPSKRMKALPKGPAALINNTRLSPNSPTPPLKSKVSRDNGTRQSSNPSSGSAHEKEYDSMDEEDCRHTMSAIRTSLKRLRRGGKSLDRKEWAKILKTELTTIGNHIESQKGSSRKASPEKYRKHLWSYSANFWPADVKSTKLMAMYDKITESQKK

Protein translocase subunit SecA (Escherichia coli (strain K12)), sequence (P10408 whole entry): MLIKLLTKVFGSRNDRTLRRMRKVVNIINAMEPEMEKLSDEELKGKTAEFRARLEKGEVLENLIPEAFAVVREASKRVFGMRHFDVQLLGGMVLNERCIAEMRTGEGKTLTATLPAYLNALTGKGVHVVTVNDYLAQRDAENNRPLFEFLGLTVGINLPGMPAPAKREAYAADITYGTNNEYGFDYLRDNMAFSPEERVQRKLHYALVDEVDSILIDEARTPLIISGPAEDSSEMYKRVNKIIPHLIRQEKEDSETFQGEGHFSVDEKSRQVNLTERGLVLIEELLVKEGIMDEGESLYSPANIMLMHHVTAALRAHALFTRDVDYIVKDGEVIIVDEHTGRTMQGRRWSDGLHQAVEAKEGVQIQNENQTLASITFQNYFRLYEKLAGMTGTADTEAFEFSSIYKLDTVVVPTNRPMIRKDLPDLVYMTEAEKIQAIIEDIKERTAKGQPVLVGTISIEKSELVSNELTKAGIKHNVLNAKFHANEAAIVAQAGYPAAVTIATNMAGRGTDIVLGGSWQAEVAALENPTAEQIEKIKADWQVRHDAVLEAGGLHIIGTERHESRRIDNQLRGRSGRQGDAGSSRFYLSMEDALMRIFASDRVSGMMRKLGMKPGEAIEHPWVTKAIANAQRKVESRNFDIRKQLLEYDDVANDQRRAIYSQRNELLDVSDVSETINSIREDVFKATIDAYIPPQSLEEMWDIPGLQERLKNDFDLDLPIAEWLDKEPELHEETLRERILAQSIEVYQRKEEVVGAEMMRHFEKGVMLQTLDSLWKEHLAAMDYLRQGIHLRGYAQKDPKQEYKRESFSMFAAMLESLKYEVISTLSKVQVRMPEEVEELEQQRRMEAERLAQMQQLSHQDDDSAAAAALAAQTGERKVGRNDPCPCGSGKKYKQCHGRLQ
Sialic acid-binding Ig-like lectin 9 (Homo sapiens), sequence (Q9Y336 whole entry): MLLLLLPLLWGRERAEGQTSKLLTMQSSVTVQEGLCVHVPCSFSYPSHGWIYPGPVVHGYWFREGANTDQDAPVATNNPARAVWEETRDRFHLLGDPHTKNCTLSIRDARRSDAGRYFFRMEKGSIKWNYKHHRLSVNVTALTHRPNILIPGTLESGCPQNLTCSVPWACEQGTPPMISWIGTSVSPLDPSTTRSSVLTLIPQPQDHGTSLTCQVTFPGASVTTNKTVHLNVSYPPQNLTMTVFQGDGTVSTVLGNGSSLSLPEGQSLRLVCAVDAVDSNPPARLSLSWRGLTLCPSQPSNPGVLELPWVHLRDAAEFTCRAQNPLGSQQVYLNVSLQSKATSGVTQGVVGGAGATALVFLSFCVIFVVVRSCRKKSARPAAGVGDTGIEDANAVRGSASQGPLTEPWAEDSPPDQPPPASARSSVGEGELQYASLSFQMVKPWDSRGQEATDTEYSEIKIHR

For the compound `O=C(NCc1cccnc1)C1=NN(c2ccccc2)C(=O)CN1`, the Percent Effect in [1] was -0.966%; in assay [2], 18.9%; in assay [3], 8.77%; in assay [4], 14.9%; in the assay with Trypanosoma cruzi, 0.293%; in [5] it was 26.1%. For the same compound, the Percent Effect in assay [6] was 15%; in the assay filed under Homo sapiens it was -2.67%; in assay [7], 6.45%; in assay [8] it was 18.5%; in [9], -8.57%.

With `O=C(CCc1ccccc1)N1CCC(N2CCNC2=O)CC1`, the Percent Effect is -4.14% in [1]; 7.79% in assay [2]; 3.48% in [3]; -3.35% in [4]; -4.6% with Trypanosoma cruzi; 1.47% in assay [5]. In addition, the Percent Effect was 6.06% in assay [6]; 15.5% in the assay filed under Homo sapiens; 3.81% in [7]; 14.1% in assay [8]; -13.9% in assay [9].

On to `O=C(CCc1cscn1)N1CCCC1c1noc(C2CC2)n1` (stereo not drawn), for which the Percent Effect in [1] is -5.78%; in assay [2], 16.2%; in [3], -11.8%; in assay [4], 6.15%; in the assay with Trypanosoma cruzi, -1.42%; in [5] it was -2%. Besides, the Percent Effect in [6] was 11.3%; in the assay filed under Homo sapiens, 6.02%; in [7], 12.3%; in assay [8] it was 16.1%; in assay [9], -5.15%.

In the case of `CSC(C)C(=O)N1CCCN(Cc2cscn2)CC1` (stereo not drawn), the Percent Effect in assay [1] is -3.08%; in assay [2], 18.4%; in assay [3], 1.3%; in [4], -6.37%; with Trypanosoma cruzi, -1.13%; in assay [5], -3.45%. The Percent Effect in assay [6] is 15.9%; in the assay filed under Homo sapiens, 9.75%; in assay [7], 4.41%; in assay [8] it was 9.76%; in assay [9] it was -13.2%.

For the compound `Cn1ncc2c1NC(=O)CC2c1ccc(Cl)cc1Cl` (stereo not drawn), the Percent Effect was -0.731% in assay [1]; 2.63% in [2]; 4.33% in assay [3]; 1.29% in [4]; -8.67% in the assay on Trypanosoma cruzi; -1.18% in assay [5]. Moreover, the Percent Effect in [6] is 11.8%; in the assay listed under Homo sapiens, 18%; in [7], 0%; in [8], 2.6%; in assay [9], -4.32%.

Regarding `c1ccc(-c2cc(CN3CCC(c4ccn[nH]4)CC3)on2)cc1`, the Percent Effect was -3.15% in assay [1]; -2.7% in assay [2]; -3.14% in [3]; 8.25% in assay [4]; -1.54% in the assay on Trypanosoma cruzi; -0.952% in assay [5]. Besides, the Percent Effect was 17.2% in assay [6]; 42.5% in the assay listed under Homo sapiens; 0.529% in assay [7]; 7.32% in [8]; -3.02% in [9].

In the case of `O=C(Cc1ccc2c(c1)OCCO2)N1CCCC(n2ccnc2)C1` (stereo not drawn), the Percent Effect in assay [1] was -8.71%; in [2] it was 5.2%; in assay [3], -7.38%; in assay [4] it was -6.56%; in the assay with Trypanosoma cruzi, 10.7%; in assay [5], -3.58%. Besides, the Percent Effect is 4.77% in assay [6]; 2.67% in the assay filed under Homo sapiens; 1.91% in [7]; 11.8% in assay [8]; -24.2% in assay [9].

On to `Cc1ccsc1CNC(=O)Cc1c(C)nc2c(c1C)c(=O)[nH]n2C`, for which the Percent Effect is -4.14% in assay [1]; 10.4% in [2]; 5.94% in assay [3]; 8.57% in assay [4]; -2.06% in the assay on Trypanosoma cruzi; 2.32% in assay [5]. In addition, the Percent Effect in assay [6] is 5.25%; in the assay filed under Homo sapiens it was 21.2%; in [7], 2.86%; in assay [8], 11.8%; in assay [9] it was -20.4%.
